Assay outcomes (PubChem)
Compounds with a hit are over-represented: about 12% of the library has one in this group of screens.
BAZ2B block: qHTS Assay for Inhibitors of BAZ2B | Bromodomain adjacent to zinc finger domain protein 2B (Homo sapiens), Q9UIF8 | AlphaScreen BAZ2B-H3K14Ac peptide displacement | Potency, µM (highest dose often 114 µM), most hits filed as inhibitors | hit rate 4.4% among 360,000 | AID 504333, 2011; note: nearly all actives have a fitted effect of over 60% in size
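Compounds, titrated to a top concentration of 110 uM, were incubated 30 min at room temperature with preformed BAZ2B/acetyl-K14 H3 peptide complex (50 nM each). Proximity signal was measured by AlphaScreen after 20 min with beads.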
G9a block: qHTS Assay for Inhibitors of Histone Lysine Methyltransferase G9a | Histone-lysine N-methyltransferase EHMT2 (Homo sapiens), Q96KQ7 | hit rate 8.8% among 350,000 | AID 504332, 2011 | G9a H3K9 monomethylation, AlphaScreen, 2 h | Potency, µM (doses to about 102 µM), actives largely listed as inhibitors; note: nearly all actives have a fitted effect of over 75% in size
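Using a bead-based AlphaScreen, monomethylated H3K9 product from 2 h room-temperature reactions (G9a 20 nM, peptide 500 nM, SAM 20 uM) was detected with 0.5 ug/mL rabbit anti-H3K9me1 antibody.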
HP1b binding inh: HTS for Inhibitors of HP1-beta Chromodomain Interactions with Methylated Histone Tails. AID 540317, 2011. AlphaScreen HP1-beta / biotin-H3K9me3 peptide binding. Potency, µM (titrated, usually from 114 µM), most hits filed as inhibitors. hit rate 0.56% among 390,000; note: nearly all actives have a fitted effect of over 70% in size
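HP1-beta protein (50 nM final) preincubated 30 min at room temperature with biotinylated H3(1-18)K9me3 peptide (50 nM) in PBS pH 7.4, 0.01% Tween-20, then compound added for 30 min. AlphaScreen streptavidin donor/nickel chelate acceptor beads (10 ug/mL final), 30 min dark, luminescence read.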
JMJD2A Tudor inh: qHTS Assay for Inhibitors of JMJD2A-Tudor Domain. Lysine-specific demethylase 4A (Homo sapiens), O75164. AlphaScreen JMJD2A-Tudor / H3K4me3 peptide binding. Potency, µM (highest dose often 114 µM), most hits filed as inhibitors. hit rate 4.4% among 390,000. AID 504339, 2011; note: nearly all actives have a fitted effect of over 50% in size
L3MBTL1 block: qHTS Assay for the Inhibitors of L3MBTL1; Lethal(3)malignant brain tumor-like protein 1 (Homo sapiens), Q9Y468; AlphaScreen L3MBTL1–H3K9me1 peptide binding; Potency, µM (doses to about 57.1 µM), most hits filed as inhibitors; hit rate 0.66% among 230,000; AID 485360, 2010; note: nearly all actives have a fitted effect of over 60% in size
Target sequence (Q9Y468 whole entry, looked up): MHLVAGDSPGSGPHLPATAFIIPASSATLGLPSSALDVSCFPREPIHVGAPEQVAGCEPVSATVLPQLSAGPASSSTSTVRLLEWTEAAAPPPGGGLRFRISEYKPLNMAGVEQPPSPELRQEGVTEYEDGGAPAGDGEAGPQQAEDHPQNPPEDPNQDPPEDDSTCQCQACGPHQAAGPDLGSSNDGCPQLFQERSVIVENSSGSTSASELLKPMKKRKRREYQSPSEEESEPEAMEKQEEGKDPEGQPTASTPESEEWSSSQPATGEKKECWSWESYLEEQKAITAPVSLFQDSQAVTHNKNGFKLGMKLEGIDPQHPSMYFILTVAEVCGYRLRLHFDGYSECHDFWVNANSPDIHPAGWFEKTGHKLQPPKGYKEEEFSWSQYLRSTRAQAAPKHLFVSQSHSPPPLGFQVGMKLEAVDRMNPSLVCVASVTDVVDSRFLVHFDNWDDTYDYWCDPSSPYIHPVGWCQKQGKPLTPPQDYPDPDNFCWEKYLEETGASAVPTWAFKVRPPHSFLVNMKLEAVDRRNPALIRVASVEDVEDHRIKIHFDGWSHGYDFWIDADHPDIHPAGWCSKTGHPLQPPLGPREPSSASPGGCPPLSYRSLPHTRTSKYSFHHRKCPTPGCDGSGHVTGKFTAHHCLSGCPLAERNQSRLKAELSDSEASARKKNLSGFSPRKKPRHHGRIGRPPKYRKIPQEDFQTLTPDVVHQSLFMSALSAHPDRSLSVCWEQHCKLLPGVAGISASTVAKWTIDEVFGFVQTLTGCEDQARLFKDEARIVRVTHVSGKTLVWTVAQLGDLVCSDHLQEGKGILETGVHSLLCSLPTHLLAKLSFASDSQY
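Read-out is AlphaScreen signal from streptavidin donor and nickel chelate acceptor beads (10 ug/mL final each) bridging L3MBTL1 (50 nM) and biotinylated K9-monomethylated H3(1-15) peptide (75 nM), after 30 min compound exposure at room temperature.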
Sfp PPTase inh: qHTS Assay for Inhibitors of Bacillus subtilis Sfp phosphopantetheinyl transferase (PPTase) | 4'-phosphopantetheinyl transferase ffp (Bacillus subtilis), Q9F4F7 | Biochemical Sfp PPTase activity, qHTS | Potency, µM, usual class: inhibitors | hit rate 3.5% among 310,000 | AID 1490, 2009;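 note: the enzyme is Sfp with the accession as filed and its product quenches rhodamine fluorescence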
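Fluorescence-quenching assay with 15 nM Sfp, 5 uM rhodamine-CoA and 12.5 uM BHQ-2-labelled ybbR peptide in pH 7.6 Hepes/MgCl2 buffer. Enzyme was pre-incubated with compound for 15 min at room temperature. Rate was taken from the 30-min fluorescence change (525/598 nm).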
Numbers stand for hits; n = inactive; u = inconclusive; x = no result shown; ! = not confirmed by another sample; [ ] = dose if it differs, or a comment. Calls come from the whole dose curve; as a rule, active = well fitted curve in the direction sought with a large enough effect; inconclusive = small, poorly fitted or top-dose-only effect, or another doubt; inactive = no such curve, though single readings can be large; an effect the other way counts as inactive or inconclusive.

SMILES | BAZ2B block | G9a block | HP1b binding inh | JMJD2A Tudor inh | L3MBTL1 block | Sfp PPTase inh
Cn1c(=O)c(-c2cc(F)cc(F)c2)nc2cncnc21 | x | n[0.501 µM] | x | x | x | n
Cc1cccc(/N=C/c2c(O)cc(C)oc2=O)n1 | n | 13µM | n | u | u | n
O=C(CSc1ncn[nH]1)Nc1ccccc1C(=O)O | n | n | n | n | n | n
C#CCOCCOCCOCCNc1nc(N2CCN(C(=O)C([C@@H](C)CC)n3cc(C(N)CO)nn3)CC2)nc(N2CCN(C(=O)[C@H](CCC(=O)O)n3cc(C(N)Cc4ccc(O)cc4)nn3)CC2)n1 (stereo partly drawn) | 39.8µM | n[12.7 µM] | x | x | x | n
Cc1c(CCC(=O)O)c(=O)oc2c(C)c3occ(-c4ccc(Br)cc4)c3cc12 | 56.2µM | 44.7µM | u | u | x | n
Cc1cc(O)c(/C=N/OCc2ccc(Cl)cc2Cl)c(=O)o1 | n | 20µM | n | u | n | n
O=C1Cc2cc(CCN3CCN(c4nsc5ccccc45)CC3)c(Cl)cc2N1 | u | 10.6µM | x | x | x | n
COC(=O)c1ccc(Nc2ncnc3c2cnn3C)cc1 | n | n | n | n | x | x
CN1CCN(c2ccnc(-c3cccnc3)n2)CC1 | x | n[0.501 µM] | x | x | x | n
CN(C)c1ncc2nc(-c3ccccc3)c(=O)n(Cc3cccs3)c2n1 | x | n[0.501 µM] | x | x | x | n
Cc1cccc(-n2c(C)cc(C(=S)N3CCOCC3)c2C)c1C | n | u | u | u | n | n
Cc1cccc(-n2c(CCc3ccccc3)nnc2SCC(=O)c2ccccc2)c1 | n | 1.8µM | n | u | n | 50µM
CCn1c(N2CCN(S(=O)(=O)c3ccc(OC)cc3)CC2)nc2ccccc21 | n | n | n | n | n | n
CCCC(=O)Nc1sc(C(=O)OC)c(C)c1C(N)=O | n | 11µM | n | n | n | 28µM
Cc1ccc2c(c1)NC(=O)CC(c1ccccc1)=N2 | n | n | n | n | n | n
Cc1ccc(/C=N\NC(=O)c2cncc(Br)c2)o1 | n | 50.1µM | n | n | n | n
Nc1c(Cl)ncnc1N/N=C/c1cccnc1 | n | 40µM | n | u | x | 50µM
COc1ccc(N2CCC(CNC(=S)Nc3cccc(OC)c3)C2)cc1 (stereo not drawn) | 15.8µM | u | x | x | n | n
O=C(Nc1ccc(O)c2c(=O)cc(-c3ccccc3Cl)oc12)c1ccc(Cl)c(Cl)c1 | n | n[12.7 µM] | n | n | x | 79µM!
CSc1ccccc1C(=O)Nc1cc2c(cc1C(=O)O)OCCCO2 | n | 2.82µM | n | 22.4µM | x | n
Cc1ccc(S(=O)(=O)N2CCOCC2)cc1N/N=C(\C#N)c1nc2ccccc2[nH]1 | n | 35.5µM | n | n | u | n
CCc1cccc(NC(=O)c2cc3c(=O)[nH]c4ccccc4c3n2C)c1 | x | n | n | n | x | x
CCOc1ccc(CN2CCNC(=O)C2CC(=O)NC2CCOCC2)cc1 (stereo not drawn) | n | n | n | n | x | n
COc1ccc(NS(=O)(=O)c2ccc3[nH]c(=O)[nH]c3c2)cc1 | u | u | n | n | n | n
O=C(c1cccn1-c1nnc(N2CCCC2)s1)N1CCN(c2ccc(F)cc2)CC1 | n | n | n | n | x | x
SMILES | BAZ2B block | G9a block | HP1b binding inh | JMJD2A Tudor inh | L3MBTL1 block | Sfp PPTase inh
CN(CCCCCNC(=O)/C=N/O)Cc1ccccc1 | n | u | x | x | n | n
O=C(CCC1CCCC1)N1CCN(C(=O)COc2ccccc2)CC1 | n | 50µM | n | n[11.4 µM] | n | n
Cc1cc(C)c(NS(=O)(=O)c2cccc3cccnc23)c(C)c1 | n | u | n | n | x | n
CC(C)ON(CC(=O)NO)S(=O)(=O)c1ccc(-c2ccccc2)cc1 | x | x | x | x | x | n
Cc1ccc(N=C2C(=O)Nc3ccccc32)cc1C | n | n[0.501 µM] | n | n | n[2.29 µM] | n
N=C1C(c2ccccc2)=C(O)CN1c1cccc(S(=O)(=O)N2CCOCC2)c1 | n | n | n | 20µM | n | n
COc1ccc(S(=O)(=O)Nc2ccc3c(c2)C(=O)N([C@H](C)CO)C[C@H](C)[C@@H](CN(C)S(=O)(=O)c2ccc(OC)cc2)O3)cc1 | x | x | n | n | x | x
Oc1c(CN2CCOCC2)cc(COCc2ccccc2)c2cccnc12 | 11.2µM | u | n | 25.1µM | u | n
Cc1ccc(S(=O)(=O)N2CCCC2C(=O)Nc2cc(C)on2)cc1 (stereo not drawn) | n | n | n | n | n | n
COc1ccc(Cl)cc1NC(=O)CN(C)C(=O)c1cc2ccccc2cc1O | u | 50µM | n | n | n | x
Cc1ccccc1C1=CCN(c2ncc(NC(=O)c3ccc(Cl)cc3)cc2C(=O)O)CC1 | 50.1µM | u | u | 79.4µM | x | x
COc1ccc(C(=O)Nc2ccccc2C(=O)NC(Cc2ccc(O)cc2)C(=O)NNC(=O)c2ccccc2Cl)cc1 (stereo not drawn) | n | n | n | n | n | 45µM
CCCCC(=O)NC(=S)NNC(=O)CC#N | n | u | n | 18µM | x | 10µM
Oc1cc2c(cc1O)C1c3ccc(O)c(O)c3OCC1(O)C2 (stereo not drawn) | 45µM | u | u | 3.5µM | u | 2.5µM!
Cc1occc(=O)c1O | u | u | n | 25µM | n | u
O=C1Nc2ccccc2N=C(c2ccccc2)C1Br (stereo not drawn) | u | x | n | u | n | 44.7µM
CC(=O)c1cccc(N=Nc2c(-c3ccccc3)[nH]n(-c3ccccc3)c2=O)c1 | 5.01µM | x | 14.1µM | u | n | u
O=C(CCC(=O)OCc1ccc(C(=O)Oc2ccc(Cl)cc2)cc1)Nc1ccccc1 | n | n | n | n | n | n
CCOC(=O)c1cc(C)n(CC2CCC(C(=O)Nc3ccccc3OC)CC2)c1C (stereo not drawn) | n | u | n | n | x | x
COc1cc(NS(=O)(=O)c2ccc([N+](=O)[O-])cc2)c2ncccc2c1 | x | x | x | 56.2µM | x | n
Cc1cccc(NC(=O)c2ccc(NCC3CCCO3)c([N+](=O)[O-])c2)n1 (stereo not drawn) | u | n | n | n | n | n
NC(=O)CC(NSc1ccccc1[N+](=O)[O-])C(=O)O (stereo not drawn) | u | u | n | 35µM | n | 50µM
COc1ccc(Oc2ccc(/C=C/C(=O)c3ccc(O)cc3)cc2[N+](=O)[O-])cc1 | u | 39.8µM | n | u | n | n
C[C@@H]1O[C@@H](O[C@H]2[C@H](O)[C@@H](O)[C@H](Oc3c(-c4ccc(O)cc4)oc4cc(O)cc(O)c4c3=O)O[C@@H]2CO)[C@H](O)[C@H](O)[C@H]1O | x | x | n | n | n | x
C=CCSc1nnc(-c2cnn(-c3ccccc3)c2-n2cccc2)n1C | n | n[12.7 µM] | n | n | x | n
NC(=O)CC[C@@H]1NC(=O)[C@@H]2CCCN2C(=O)c2cc([N+](=O)[O-])cc(I)c2NCCC[C@@H](C(=O)NC(CC(=O)O)C(N)=O)NC1=O (stereo partly drawn) | n | u | n | n | n | n
